# Hits are enriched below; roughly 27% of the tested compounds scored in any of these assays.
# CYP2C19 inh – blocks human cytochrome P450 2C19. inhibition, % at 5 µM. hit rate 21% among 96,000. AID 778. CYP2C19 Supersomes, luciferin-H EGE luminescence, 30 min;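 active = CYP2C19 inhibition above a set limit at 5 µM in the primary screen, cut at about 50% in these data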;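 note: plate controls were negative control wells for no effect and 2.5 mM tranylcypromine positive control for full effect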
# Target sequence (P33261 whole entry, looked up): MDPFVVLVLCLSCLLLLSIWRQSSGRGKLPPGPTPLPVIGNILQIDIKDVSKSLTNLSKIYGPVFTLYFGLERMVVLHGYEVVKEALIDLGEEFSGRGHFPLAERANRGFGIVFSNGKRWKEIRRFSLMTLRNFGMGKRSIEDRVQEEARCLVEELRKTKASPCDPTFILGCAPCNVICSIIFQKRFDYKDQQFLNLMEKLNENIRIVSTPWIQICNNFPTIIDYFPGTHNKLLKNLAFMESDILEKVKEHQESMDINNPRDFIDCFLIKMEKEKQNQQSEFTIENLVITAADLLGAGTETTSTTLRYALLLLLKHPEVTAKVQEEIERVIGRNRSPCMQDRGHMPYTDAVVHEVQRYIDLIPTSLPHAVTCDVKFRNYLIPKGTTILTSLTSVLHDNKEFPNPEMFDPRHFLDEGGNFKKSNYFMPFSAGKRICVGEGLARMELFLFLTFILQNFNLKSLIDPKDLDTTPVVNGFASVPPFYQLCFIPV
# CYP2C9 activ – activators of human CYP2C9 | hit rate 1.4% among 96,000 | activation factor at 5 µM | recombinant CYP2C9, luciferin-H conversion, luminescence; stronger effect = higher value; factor 1 = untreated enzyme, 0 = blocked | P11712;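 active = activation factor of 2 or more for CYP2C9 at a 5 µM dose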;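 note: 0 = sulfaphenazole-blocked wells and 1 = vehicle-only wells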
# sEH inh – soluble epoxide hydrolase (human) inhibition; recombinant human sEH enzymatic activity assay; inhibition, % at 2 µM; hit rate 0.34% among 91,000; AID 707; in the data active = inhibition above about 80%
# CYP2C19 act – cytochrome P450 2C19 (human) activation. activation factor at 5 µM. recombinant CYP2C19, luciferin-H EGE luminescence; stronger effect = higher value; 0 = fully inhibited enzyme, 1 = untreated enzyme. AID 1025. 96,000 tested, under 10 active;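 active = activation factor of at least 2 at 5 µM in the primary screen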;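 note: 0 = wells with 2.5 mM tranylcypromine and 1 = vehicle-only wells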
# sEH act – soluble epoxide hydrolase (human) activation. purified human sEH enzymatic activity, activator screen. P34913. hit rate 0.04% among 91,000. activation, % at 2 µM; in the data active = activation above about 37%
# CYP2C9 inhib – human CYP2C9 inhibition; P11712; CYP2C9 Supersomes, luciferin-H conversion, luminescence; inhibition, % at 5 µM; hit rate 20% among 96,000; AID 777;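 active = blocking of liver enzyme CYP2C9 beyond about 50% at 5 µM, limit read from the data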
# Starred values were filed as active, the others as inactive; · = no result shown.
SMILES,CYP2C19 inh,CYP2C9 activ,sEH inh,CYP2C19 act,sEH act,CYP2C9 inhib
O=C(Cc1nn[nH]n1)NCc1ccccc1Cl,2,1,·,1,·,5
Cc1cc(C)nc(SCCC(=O)Nc2ccccc2C)n1,22,1.7,2,0.8,-2,-67
COc1cccc(C2=CC(c3cccs3)n3nnnc3N2)c1 (stereo unspecified),38,0.6,-13,0.6,14,40
O=C(CN1CCOCC1)N1CCN(C(=O)CN2CCOCC2)CC1,·,·,-4,·,5,·
CCC(CO)NC(=O)c1cccc(S(=O)(=O)N2c3ccccc3CC2C)c1 (stereo unspecified),73*,0.9,4,0.3,-1,14
CC(C)Cc1nc2n[nH]c(N)c2c2c1CCC2,-15,1.1,·,1.1,·,-14
Cc1nc2ccccc2n1C1CC(=O)N(N(C)C)C1=O (stereo unspecified),-2,0.9,-7,1,5,9
CCCCNC(=O)CN(C1CCCCC1)S(C)(=O)=O,31,0.3,-1,0.7,5,74*
Cc1occc1C(=O)OCC(=O)Nc1ccc(F)cc1,86*,0.7,1,0.1,0,32
CC(CCc1ccccc1)NC(=O)CSc1nnnn1C (stereo unspecified),20,1.2,4,0.8,-3,-19
CCOC(=O)Cc1c(C)nc2c(-c3ccc(Cl)cc3)c(C)[nH]n2c1=O,56*,0.9,5,0.4,-5,9
Cc1ccc(NC(=O)CCN2CCN(C/C=C/c3ccccc3)CC2)cc1C,2,2.2*,-5,1,4,-119
CCOC(=O)CSc1nnc(-c2c[nH]c3ccccc23)n1CC,76*,0.9,·,0.2,·,9
C=CCOC(=O)c1ccc(-n2cncn2)nc1,80*,0.7,-5,0.2,6,31
Cn1ncc(Cl)c1C(=O)Nc1cccnc1,3,0.8,2,1,0,18
C=CCn1c(=S)[nH]c2sc3c(c2c1=O)CCC3,·,·,2,·,-2,·
CCOC(=O)C1C(=O)OC(C)(C)C1C(C)C(=O)c1ccc(OC)cc1 (stereo unspecified),6,0.9,2,0.9,1,5
Cc1ccc(OCc2nnc(NC(=O)c3ccco3)s2)c(C)c1,-11,0.8,·,1.1,·,20
CC(C)C(c1nnnn1Cc1ccco1)N1CCN(c2cccc(Cl)c2)CC1 (stereo unspecified),81*,0.3,-6,0.2,6,70*
CN(CC(=O)NCc1ccc2c(c1)OCO2)S(=O)(=O)c1ccc(Br)s1,70*,0.1,17,0.3,-16,89*
CNC(=O)CN(Cc1ccccc1)S(=O)(=O)c1ccccc1,59*,0.9,·,0.4,·,14
O=C(CCSc1ccc(Cl)cc1)N1CCN(c2ncccn2)CC1,25,0.4,4,0.7,-4,65*
O=S(=O)(NCC(c1cccnc1)N1CCN(c2ccc(F)cc2)CC1)c1ccc(F)cc1 (stereo unspecified),84*,0.3,-6,0.2,6,72*
O=C(Cn1cnc2ccccc2c1=O)c1ccc2ccccc2c1,29,0.9,2,0.7,-4,13
CCC(Sc1nnnn1-c1ccccc1)C(=O)NC(C)c1ccccc1 (stereo unspecified),74*,0.6,2,0.3,1,44
SMILES,CYP2C19 inh,CYP2C9 activ,sEH inh,CYP2C19 act,sEH act,CYP2C9 inhib
COCCn1nnnc1C(c1cccs1)N1CCN(c2ccccc2)CC1 (stereo unspecified),44,0.5,·,0.6,·,51*
CCCNC(=O)c1ccccc1NC(=O)c1ccccc1N(C)S(C)(=O)=O,·,·,0,·,1,·
CC1CCCN(Cc2cccc(Oc3ccccc3)c2)C1 (stereo unspecified),67*,0.9,-5,0.3,5,11
CCOC(=O)N1CCN(C(=O)C(NS(=O)(=O)c2cccc3nsnc23)c2ccccc2)CC1 (stereo unspecified),-9,0.3,-5,1.1,0,73*
Cc1ncc(S(=O)(=O)c2ccccc2)c(-c2ccccc2Cl)n1,62*,0.8,24,0.4,-26,19
CC(C)(C)CC(C)(C)NC(=O)CSCC(=O)Nc1ccc2ccccc2c1,·,·,-2,·,2,·
COC(=O)c1ccc(Oc2cc(C)nc(NCc3ccccc3)n2)cc1,13,0.9,-9,0.9,11,7
Nc1c(C(O)(C(F)(F)F)C(F)(F)F)cc(C(O)(C(F)(F)F)C(F)(F)F)c2ccccc12,·,·,-4,·,3,·
O=C1c2ccccc2C(=O)N1CCCCSc1nnc(-c2ccc(OC(F)F)cc2)o1,39,1.8,-27,0.6,28,-78
Cc1ccc(NC(=O)c2cc(S(=O)(=O)c3ccccc3)ccc2Cl)cc1,36,0.3,-12,0.6,14,73*
O=C(Nc1cccc2ccccc12)/C(Cl)=C/c1ccccc1,4,3*,-14,1,13,-199
Cc1cc(C(=O)OCC(=O)c2c(N)n(C)c(=O)n(C)c2=O)c(C)n1-c1ccccc1,14,0.6,1,0.9,-4,36
CCC(C)(NC(=O)CNC(C)=O)C(=O)NC1CCCCC1 (stereo unspecified),-1,1.2,5,1,-6,-18
COc1cccc(NC(=O)N2CCN(c3ccc(C(F)(F)F)cn3)CC2)c1,-1,1,9,1,-9,4
O=C(CCCSc1nc(-c2ccco2)cc(C(F)(F)F)n1)NCC1CCCO1 (stereo unspecified),·,·,31,·,-27,·
N#Cc1c(NC(=O)Cn2cnc3ccccc3c2=O)oc(-c2ccccc2)c1-c1ccccc1,34,0.2,2,0.7,0,83*
COc1ccc2cc(/C=C/C(=O)c3ccco3)c(Cl)nc2c1,12,0.9,-14,0.9,10,14
COc1cccc(NC(=O)c2ccccc2-c2nc(-c3ccc(Cl)cc3)no2)c1,69*,0.2,5,0.3,-8,83*
CNC(=O)c1ccccc1NC(=O)c1ccc(C)c(S(=O)(=O)N2CCCCC2)c1,70*,0.4,-7,0.3,6,62*
C=CCc1ccc(OCCOc2ccc(/C=N/n3cnnc3)cc2OCC)c(OC)c1,61*,0.6,0,0.4,0,44
O=C(/C=N\O)NCCCNCc1ccccc1,0,1,·,1,·,5
COc1ccc(C2C=C(c3ccc(Br)s3)Nc3ncnn32)cc1OC (stereo unspecified),98*,0.5,·,0,·,50*
COc1ccccc1Nc1nc(-c2cccs2)cs1,83*,0.3,-4,0.2,2,72*
Cc1ccc(C)c(Cn2cnc3c(cnn3C(C)(C)C)c2=O)c1,97*,0.6,-1,0,1,35
Cc1ccc(S(=O)(=O)Nc2ccccc2-c2ccccc2)cc1,58*,0.5,-3,0.4,5,49
Cc1ccc(S(=O)(=O)NC2=C(N3CCN(c4ccccc4F)CC3)C(=O)c3ccccc3C2=O)cc1,38,0.4,-23,0.6,26,61*

# Bioassay records as filed in PubChem BioAssay.
